The values that follow come from PubChem BioAssay (Tox21).

A short description of experiment [1]: qHTS assay to identify small molecule antagonists of the estrogen related receptor (ERR) signaling pathway from Tox21 library - cell viability counter screen (AID 1224834). Note: nearly all actives have a fitted effect of over 30% in size. Note: potency is the fitted concentration of half-maximal effect. Put shortly: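 Seeded ERR cells were rested 6 h at 37 C/5% CO2 before compounds, positive and negative controls or DMSO were added. Incubation continued for 17.5 h, and viability was then quantified by CellTiter-Fluor fluorescence.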

For experiment [2], the target named is Luciferin 4-monooxygenase (Photinus pyralis) (UniProt P08659). In words: qHTS assay to identify small molecule inhibitors of firefly luciferase (AID 1224835). Note: nearly all actives have a fitted effect of over 25% in size. Note: potency is the fitted concentration of half-maximal effect. Put shortly:
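Inhibition of purified Photinus luciferase is measured by luminescence. Substrate levels (D-luciferin, ATP) sit at their KM values. Each compound is tested in a concentration series.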
(Quantitative high-throughput screening tests each substance at several concentrations.)

Experiment [3] can be described thus: qHTS assay to identify small molecule agonists of the constitutive androstane receptor (CAR) signaling pathway - cell viability counter screen (AID 1224836). Note: nearly all actives have a fitted effect of over 45% in size. Note: potency is the fitted concentration of half-maximal effect. A digest of the protocol: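 Fluorescence from CellTiter-Fluor indicates live cells after 23 h exposure. The human hepatoma line expresses hCAR and a CYP2B6-2.2kb reporter. Incubation medium contains 0.75 uM PK11195 (final).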

Experiment [4] is described as follows: qHTS assay to identify small molecule antagonists of the constitutive androstane receptor (CAR) signaling pathway - cell viability counter screen (AID 1224837). Note: nearly all actives have a fitted effect of over 45% in size. Note: potency is the fitted concentration of half-maximal effect. A digest of the protocol:
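To flag cytotoxic false antagonists, HepG2 hCAR/CYP2B6-2.2kb cells were treated 23 hr with 15-concentration compound series and 50 nM CITCO at 37 C/5% CO2; CellTiter-Fluor fluorescence was the measured end point.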

Experiment [5] deals with Nuclear receptor subfamily 1 group I member 3 (Homo sapiens) (UniProt Q14994). Nature of the experiment: qHTS assay to identify small molecule antagonists of the constitutive androstane receptor (CAR) signaling pathway (AID 1224838).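 Note: HepG2 cells stably expressing hCAR with CYP2B6 luciferase reporter stimulated by CITCO; nearly all actives have a fitted effect of over 40% in size.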 A digest of the protocol:
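Human hepatoma HepG2 cells expressing hCAR and a CYP2B6 promoter (2.2 kb) luciferase construct; compound titration (15 points) with 50 nM CITCO final, 24 h at 37 C/5% CO2; luminescence via ONE-Glo after 30 min at room temperature.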

Experiment [6] has the same target. In words: qHTS assay to identify small molecule agonists of the constitutive androstane receptor (CAR) signaling pathway (AID 1224839).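 For activation: HepG2 cells stably carrying human CAR and a CYP2B6 luciferase reporter.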 Note: nearly all actives have a fitted effect of over 15% in size. Note: potency is the fitted concentration of half-maximal effect. Put shortly:
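Stable hCAR/CYP2B6-2.2kb HepG2 line in DMEM with 10% FBS; compounds (15 concentrations) and 0.75 uM PK11195 final, 24 h at 37 C/5% CO2, then ONE-Glo luminescence after 30 min.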

The nature of experiment [7]: qHTS assay to identify small molecule antagonists of the estrogen related receptor signaling pathway with the pleiotropic PPARgamma coactivator (PGC) from Tox21 10K library - cell viability counter screen (AID 1224840; active = well fitted cell-killing curve with a large enough effect in the repeat runs, not every such curve was filed as active; note: nearly all actives have a fitted effect of over 40% in size). A digest of the protocol: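 Seeded PGC/ERR cells (2,000/well, 6 h, 37 C/5% CO2) get compound by pin tool; 17.5 h incubation at 37 C; CellTiter-Fluor added, 30 min, fluorescence measured.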

Experiment [8] can be described thus: qHTS assay to identify small molecule agonists of the hypoxia (HIF-1) signaling pathway - cell viability counter screen (AID 1224844; calls by dose curve; note: nearly all actives have a fitted effect of over 50% in size). A digest of the protocol:
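HRE-bla ME-180; 0.5% dFBS; cpd 17 h, 37C, 5% CO2; CellTiter-Glo lum., 30 min RT, post-FRET read, same wells.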

A short description of experiment [9]: qHTS assay to identify small molecule agonists of H2AX (AID 1224845; active = well fitted activation curve with a large enough effect in the signal ratio in the repeat runs, not every such curve was filed as active; the % refers to the signal ratio). Put shortly:
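Phospho-H2AX Ser139 measured by HTRF (ex 320 nm; em 665 and 620 nm) after 24 hr antibody incubation. Compounds, 15 concentrations, 0.76% DMSO, were applied to CHO-K1 cells for 3hr at 37C before lysis.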

Experiment [10] can be described thus: qHTS assay to identify small molecule agonists of H2AX - cell viability counter screen (AID 1224847; calls by dose curve; note: top concentration of the series differs between compounds; nearly all actives have a fitted effect of over 30% in size). A digest of the protocol:
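Viability of CHO-K1 (wild type) cells after 3 hr compound exposure was measured by CellTiter-Glo luminescence.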

The nature of experiment [11]: qHTS RealTime-Glo MT Cell Viability Assay in HepG2 cells - 24 hour (AID 1224867). Note: nearly all actives have a fitted effect of over 50% in size. A digest of the protocol:
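Tox21 10K library screened in qHTS format on HepG2 cells carrying RealTime-Glo reagents. Compounds were added after a 5 h preincubation, and the luminescent signal from continuous culture was measured repeatedly during 40 h treatment.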

Experiment [12] in a line: qHTS RealTime-Glo MT Cell Viability Assay in HEK293 cells - 32 hour (AID 1224868). Note: top concentration of the series differs between compounds; nearly all actives have a fitted effect of over 50% in size. Put shortly: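 Luminescence generated by NanoLuc from substrate produced by living HEK293 cells served as the viability signal. Each value reflects the reading at its stated time point during continuous 40 h compound exposure at 37 C.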
Experiment [13] in a line: qHTS assay to identify small molecule agonists of the estrogen related receptor signaling pathway with the pleiotropic PPARgamma coactivator (PGC) (AID 1224823). Note: potency is the fitted concentration of half-maximal effect. A digest of the protocol:
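Compounds dissolved in DMSO are added by pin tool to PGC/ERR cells that have settled for 6 h, and incubation continues 18 h at 37 C. Reporter output is measured as One-Glo luminescence.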

The nature of experiment [14]: qHTS assay to identify small molecule antagonists of the estrogen related receptor signaling pathway with the pleiotropic PPARgamma coactivator (PGC) from Tox21 10K library (AID 1224841; call rule not given here; note: actives are mostly falling curves and most rising ones were filed inactive; nearly all actives have a fitted effect of over 50% in size). Put shortly: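 Test chemicals dissolved in DMSO were applied to pre-incubated (6 h) PGC/ERR cells at 2,000 cells/well for an 18 h, 37 C treatment; reporter luminescence was then read using One-Glo.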

Experiment [15] has as its target Thyrotropin receptor (Homo sapiens) (UniProt P16473). Nature of the experiment: qHTS assay to identify small molecule agonists of the thyroid stimulating hormone receptor (TSHR) signaling pathway (AID 1224843; calls by dose curve; note: nearly all actives have a fitted effect of over 45% in size). A digest of the protocol:
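Agonist activity read as cAMP rise via d2/cryptate HTRF competition, 1 h room-temperature detection, in HEK293 cells expressing TSHR. Fifteen-point titrations, each run in triplicate, with a 30 min room-temperature incubation beforehand.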

The nature of experiment [16]: qHTS assay to identify small molecule antagonists of the estrogen related receptor (ERR) signaling pathway from Tox21 library (AID 1224848). Note: nearly all actives have a fitted effect of over 50% in size. A digest of the protocol:
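Luciferase luminescence (ONE-Glo, 30 min room temperature) was the read-out. Cells of the NTP-supplied ERR line, 2,000 per well, were given 6 h at 37 C before compound addition in DMSO and 18 h exposure at 37 C.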

Experiment [17] is described as follows: qHTS assay to identify small molecule agonists of the estrogen related receptor (ERR) signaling pathway from Tox21 library (AID 1224849; calls by dose curve; note: nearly all actives have a fitted effect of over 15% in size). Conditions: ERR reporter cell line, ONE-Glo luciferase, 18 h. Put shortly:
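Tox21 compounds tested for ERR agonism in an NTP reporter cell line: 18 h treatment at 37 C, then ONE-Glo luminescence.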

The nature of experiment [18]: qHTS assay to identify small molecule agonists of the hypoxia (HIF-1) signaling pathway (AID 1224846; active = well fitted activation curve with a large enough effect in the signal ratio in the repeat runs, not every such curve was filed as active; the % refers to the signal ratio). Put shortly:
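Reporter induction in HRE-bla ME-180 cells is taken as agonism: cells sit 5 hrs after plating, receive compounds or DMSO only, incubate 17 hrs at 37C under 5% CO2, and are loaded with CCF4-AM for beta-lactamase FRET measurement.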

The nature of experiment [19]: A CellTox Green Cytotoxicity Assay to monitor cytotoxicity in HEK293 cells - 0 hour (AID 1224869). Note: nearly all actives have a fitted effect of over 50% in size. Put shortly: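 Tox21 screen in HEK293: membrane-impermeant cyanine dye fluoresces on binding dead-cell DNA; compound pinned 5 h post-seeding, plates held at 37 C, signal read repeatedly through 40 h.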
Experiment [20] is described as follows: qHTS assay to identify small molecule agonists of the estrogen related receptor signaling pathway with the pleiotropic PPARgamma coactivator (PGC) from Tox21 10K library (AID 1224842). Note: nearly all actives have a fitted effect of over 15% in size. Note: potency is the fitted concentration of half-maximal effect. A digest of the protocol:
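Luminescence from One-Glo (30 min, room temperature) measured after PGC/ERR cells had 18 h at 37 C with pinned compound (23 nL in DMSO). Cells had been seeded at 2,000 per well and pre-incubated 6 h.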

The structures appear in SMILES notation. Where “and” joins values, the source holds several entries; their conditions need not be identical. Equal entries are not always repeated. A number with no mark means an inactive call. Records with an inconclusive call do not appear. Calls of active or inactive are those of the source. Unless noted, calls come from the whole dose curve; as a rule, active = well fitted curve in the direction sought with a large enough effect in the repeat runs; inconclusive = weak or mixed curves; inactive = no such curve, though single readings can be large; an effect the other way counts as inactive or inconclusive.
% is set by controls: 0 for no effect and ±100 for the full control effect.

Nuclear receptor subfamily 1 group I member 3 (Homo sapiens), sequence (Q14994 whole entry, looked up): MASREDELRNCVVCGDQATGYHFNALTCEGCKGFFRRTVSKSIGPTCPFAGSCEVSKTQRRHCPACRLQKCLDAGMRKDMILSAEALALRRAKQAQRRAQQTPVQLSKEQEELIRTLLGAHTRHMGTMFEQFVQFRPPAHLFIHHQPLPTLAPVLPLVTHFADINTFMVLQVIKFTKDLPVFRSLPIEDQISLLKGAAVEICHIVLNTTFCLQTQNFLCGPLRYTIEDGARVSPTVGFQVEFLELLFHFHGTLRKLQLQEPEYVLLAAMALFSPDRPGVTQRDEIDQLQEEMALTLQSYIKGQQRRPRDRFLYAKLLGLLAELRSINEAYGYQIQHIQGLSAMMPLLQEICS
Luciferin 4-monooxygenase (Photinus pyralis), sequence (P08659 whole entry, looked up): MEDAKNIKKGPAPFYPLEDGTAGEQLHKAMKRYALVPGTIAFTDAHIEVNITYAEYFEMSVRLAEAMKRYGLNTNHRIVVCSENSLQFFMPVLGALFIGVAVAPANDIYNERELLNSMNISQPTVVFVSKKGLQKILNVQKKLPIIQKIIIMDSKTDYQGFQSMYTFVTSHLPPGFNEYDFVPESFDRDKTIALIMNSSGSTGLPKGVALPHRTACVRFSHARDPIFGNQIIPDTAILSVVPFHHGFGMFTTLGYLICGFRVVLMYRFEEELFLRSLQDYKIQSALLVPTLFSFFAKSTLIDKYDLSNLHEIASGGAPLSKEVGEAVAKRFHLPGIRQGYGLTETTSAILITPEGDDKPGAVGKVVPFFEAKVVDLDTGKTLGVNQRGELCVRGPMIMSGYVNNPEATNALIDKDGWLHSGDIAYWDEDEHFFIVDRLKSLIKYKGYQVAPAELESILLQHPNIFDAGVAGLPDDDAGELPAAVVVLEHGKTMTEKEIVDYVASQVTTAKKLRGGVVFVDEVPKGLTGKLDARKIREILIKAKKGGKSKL
Thyrotropin receptor (Homo sapiens), sequence (P16473 whole entry, looked up): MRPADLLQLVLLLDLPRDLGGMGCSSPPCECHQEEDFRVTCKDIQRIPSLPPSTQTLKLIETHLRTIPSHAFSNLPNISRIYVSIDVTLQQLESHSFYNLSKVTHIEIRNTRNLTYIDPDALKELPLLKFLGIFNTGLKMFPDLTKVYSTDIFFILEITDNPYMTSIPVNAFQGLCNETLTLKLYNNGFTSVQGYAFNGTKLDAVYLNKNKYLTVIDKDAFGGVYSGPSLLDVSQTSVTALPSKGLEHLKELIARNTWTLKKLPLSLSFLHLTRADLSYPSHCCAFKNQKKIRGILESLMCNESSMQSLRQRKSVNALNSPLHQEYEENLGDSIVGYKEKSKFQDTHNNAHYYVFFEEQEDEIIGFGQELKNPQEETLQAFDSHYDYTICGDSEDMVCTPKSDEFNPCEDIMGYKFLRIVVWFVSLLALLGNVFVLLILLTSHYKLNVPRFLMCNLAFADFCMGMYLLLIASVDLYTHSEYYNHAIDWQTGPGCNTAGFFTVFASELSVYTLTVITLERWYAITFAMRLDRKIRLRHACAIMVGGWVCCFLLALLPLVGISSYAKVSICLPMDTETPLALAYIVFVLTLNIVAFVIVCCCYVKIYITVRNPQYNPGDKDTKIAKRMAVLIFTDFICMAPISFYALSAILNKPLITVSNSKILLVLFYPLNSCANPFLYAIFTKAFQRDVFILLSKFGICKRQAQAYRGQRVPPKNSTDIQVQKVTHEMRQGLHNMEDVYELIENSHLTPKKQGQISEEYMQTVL

As for `CS(=O)(=O)c1ccc([C@@H](O)[C@@H](CO)NC(=O)C(Cl)Cl)cc1`, the Potency entry in [1], in experiment [2], in experiment [3], in [4], in experiment [5] and in [6] was “inactive” each time. Moreover, the Potency result in [7], in experiment [8], in experiment [9], in experiment [10], in [11] and in experiment [12] was “inactive” throughout.
Take `O=C(O)c1cc(-c2ccccc2)nc2ccccc12`: the Potency entry in [13], in [1], in experiment [3], in [5], in [7] and in [14] was “inactive” each time. Also, the Potency entry in experiment [15], in experiment [8], in experiment [9], in [16], in experiment [11] and in experiment [12] was “inactive” each time. Besides, in experiment [2], the Potency is 12.8 µM (active) and 13.8 µM (active). Further, in experiment [17] (at 92.4 µM (top of the series)), the activity change, positive = activation was 1.96% (active).
Regarding `Oc1ccc2ccccc2c1N=Nc1ccccc1`, the Potency was 27.3 µM (active) in experiment [1]; 12.6 µM (active) and 22.4 µM (active) in [2]; 48.5 µM (active) and 30.6 µM (active) in [3]; 30.6 µM (active) in experiment [4]; 30.6 µM (active) and 21.7 µM (active) in experiment [6]. Further, the Potency result in experiment [5], in [15], in experiment [8], in experiment [9], in experiment [11] and in experiment [12] was “inactive” in each case. The Potency entry in experiment [19] is “inactive”. Besides, the result in experiment [18] was inactive.
For the compound `C=C(C#N)C(=O)OCC`, the Potency result in [1], in experiment [2], in experiment [3], in [4], in [5] and in [6] was “inactive” throughout. The Potency result in experiment [7], in experiment [14], in experiment [20], in experiment [15], in [8] and in experiment [9] was “inactive” in each case. Further, the Potency entry in experiment [16], in [11], in [12] and in [19] was “inactive” each time. Also, the call in [18] was inactive. Moreover, the activity change, positive = activation in experiment [17] (at 92.4 µM (top of the series)) is 7.93% and 0.135%.
As to `O=c1c(-c2ccc(O)cc2)coc2cc(O)ccc12`, the Potency in [13] was 20.3 µM (active); in experiment [2], 24.9 µM (active) and 12.6 µM (active); in experiment [6], 15.2 µM (active) and 10.9 µM (active); in [20], 24.1 µM (active) and 27.3 µM (active). In addition, the Potency entry in experiment [1], in experiment [3], in [4], in experiment [5], in experiment [7] and in experiment [14] was “inactive” throughout. The Potency entry in [15], in experiment [8], in [9], in experiment [10], in experiment [16] and in experiment [11] was “inactive” in each case. Besides, the Potency entry in [19] was “inactive”. Besides, in experiment [17] (at 92.4 µM (top of the series)), the activity change, positive = activation is 150% (active) and 64.9% (active).
On to `CC1Cc2ccccc2N1NC(=O)c1ccc(Cl)c(S(N)(=O)=O)c1` (configuration not stated), for which the Potency result in experiment [1], in experiment [2], in experiment [3], in [4], in [6] and in experiment [7] was “inactive” each time. The Potency entry in experiment [14], in experiment [20], in experiment [15], in experiment [8], in experiment [9] and in experiment [10] was “inactive” each time. For the same compound, the Potency result in experiment [16], in [11], in [12] and in experiment [19] was “inactive” each time. Also, the figures for the activity change, positive = activation in experiment [17] (at 42.5 µM (top of the series)) and in experiment [17] (at 92.4 µM (top of the series)) were -17.1% and -13.4%, respectively.
Take `CCCCCCCCC`: the Potency entry in experiment [1], in experiment [2], in [3], in [4], in [6] and in [7] was “inactive” each time. Moreover, the Potency entry in experiment [15], in experiment [8], in [9], in experiment [10], in [11] and in experiment [12] was “inactive” in each case. In addition, the Potency result in experiment [19] was “inactive”. Further, the result in [18] was inactive.
